Calls of active or inactive are those of the source. The call rests on the fitted dose curve.

This experiment can be described thus: Cell Proliferation Assay Versus the ED40515 IL2 Dependent ATL cell lines (AID 1053195). The note with it: ED40515 IL2-dependent ATL cells. The text has this: Adult T-cell leukemia (ATL) develops in individuals infected with human T-cell lymphotropic virus-1 (HTLV-1). Clinically, ATL is subclassified into four subtypes: smoldering, chronic, lymphomatous, and acute. Two autocrine loops (IL-2/IL-2Ralpha and IL-15/IL-15Ralpha) and one paracrine stimulation loop that involves IL-9 expression by ATL cells and IL-9Ralpha expression on monocytes are required to maintain viability and proliferation in the smoldering and chronic forms of the disease. These assays examined the differential response profiles for the MIPE library of approved and investigational drugs versus an IL2 dependent and independent matched ATL cell line, with the current submission examining the differential response profiles for drugs on an IL2 dependent matched ATL cell line.
Plate log growing ED40515 +IL2 cells: 1000cells/ well in 5uL phenol red free RPMI +5% FBS +1x p/s, Glutamine using 1536 well white griener tissue culture plates and multidrop cassette acoustic dispensing Columns 1 and 3 DMSO Columns 2 and 4, 9.2 uM Bortezomib Incubate 48 hours for celltiter glo 37C with 5%CO2 and 95% humidity with low evaporation lids Dispense 3 uL per well of cell titer glo with multidrop Incubate for 15 minutes at RT Read on VL/2 using Luminesence Wheel (Filter A)
With `Nc1ncnc2nc(-c3ccc(N4CCOCC4)nc3)cc(-c3cccc(Br)c3)c12`, the Potency was 14.8 µM (active).

As for `Cc1cc([C@@H](C)Nc2ccccc2C(=O)O)c2nc(N3CCOCC3)cc(=O)n2c1`, the Potency is 1.05 µM (active).

Consider `CCCS(=O)(=O)Nc1ccc(F)c(C(=O)c2c[nH]c3ncc(Cl)cc23)c1F`, for which the Potency is 16.6 µM (active).

As for `Cc1ccc(-n2nc(C(C)(C)C)cc2NC(=O)Nc2ccc(OCCN3CCOCC3)c3ccccc23)cc1`, the Potency was 26.4 µM (active).

`Cn1cc(-c2ccc3nnc(C(F)(F)c4ccc5ncccc5c4)n3n2)cn1`: the Potency was 7.43 µM (active).

With `COc1ccc2c3n(c(=NC(=O)c4cccnc4)nc2c1OC)CCN3`, the Potency is 4.18 µM (active).

As to `Nc1nc2ccc(OC(F)(F)F)cc2s1`, the Potency was 23.5 µM (active).

Take `CC1(C)SCCN(S(=O)(=O)c2ccc(OCC#CCO)cc2)[C@@H]1C(=O)NO`: the Potency is 23.5 µM (active).

For `C[C@]1(c2nc3c(C(N)=O)cccc3[nH]2)CCCN1`, the Potency was 16.6 µM (active).

Take `Cc1cc(-c2nnc3n2CCCCC3)c(C)n1-c1ccc(F)cc1`: the Potency was 11.8 µM (active).

`Oc1cccc(-c2nc(N3CCOCC3)c3oc4ncccc4c3n2)c1`: the Potency is 0.743 µM (active).

In the case of `O=C1[C@H](Cc2ccc(O)cc2)N2C(=O)CCN(C(=O)NCc3ccccc3)[C@H]2CN1Cc1cccc2ccccc12`, the Potency was 8.33 µM (active).

Take `COc1ccc(-c2oc3cc(OC)ccc3c2C(=O)c2ccc(C#N)cc2)cc1`: the Potency is 20.9 µM (active).

On to `O=C1CCCC2=C1C(c1[nH]ncc1Cl)N=C(Nc1nc3ccccc3o1)N2` (stereo not given), for which the Potency is 29.6 µM (active).

Consider `COc1ccc(COc2cc3oc(=O)c4cc(C(C)O)ccc4c3cc2OC)cc1` (stereo not given), for which the Potency was 18.7 µM (active).

As to `CN(C)c1ccc(Nc2nc(N)n(C(=O)c3c(F)cccc3F)n2)cc1`, the Potency was 0.743 µM (active).

Consider `Cc1cc(-c2ccc(CC(=O)Nc3ccc(-c4cccnc4)cc3)cc2)ccn1`, for which the Potency is 4.18 µM (active).

For `COc1cc(Nc2ncc3c(n2)-c2ccc(Cl)cc2C(c2c(F)cccc2OC)=NC3)ccc1C(=O)O`, the Potency is 0.0066 µM (active).

Regarding `COc1ccc(CC2=NN3C([C@@H](CCc4ccccc4)[C@@H](C)O)=NC(C)C3C(=O)N2)cc1OC` (stereo not given in full), the Potency was 10.5 µM (active).

For the compound `COc1ccc2nc(S(=O)Cc3ncc(C)c(OC)c3C)[nH]c2c1` (stereo not given), the Potency is 23.5 µM (active).

`Cc1ccnc(NS(=O)(=O)c2ccc(NC(=O)Nc3ccc(S(=O)(=O)Nc4nccc(C)n4)cc3)cc2)n1`: the Potency was 23.5 µM (active).

Take `CC(=O)NC(C)c1ccc(Oc2ccc(OC(C)C)cc2)cc1` (stereo not given): the Potency was 13.2 µM (active).

Consider `C#Cc1cccc(Nc2ncnc3cc(OCCOC)c(OCCOC)cc23)c1`, for which the Potency is 9.35 µM (active).

Regarding `CS(=O)(=O)c1ccc(C(=O)Nc2ccc(Cl)c(-c3ccccn3)c2)c(Cl)c1`, the Potency was 13.2 µM (active).

As to `CCCc1nn(C)c2c(=O)[nH]c(-c3cc(S(=O)(=O)N4CCN(C)CC4)ccc3OCC)nc12`, the Potency is 37.2 µM (active).

Turning to `CS(=O)(=O)Oc1ccc2c(NC(N)=O)c(C(=O)c3ccc(Cl)cc3Cl)oc2c1`, the Potency is 16.6 µM (active).

Turning to `COc1cc2c(cc1OC)CN(CCc1ccc(NC(=O)c3cccc4c(=O)c5cccc(OC)c5[nH]c34)cc1)CC2`, the Potency was 16.6 µM (active).

Take `CC(c1cc2ccccc2s1)N(O)C(N)=O` (stereo not given): the Potency was 67.9 µM (active).

As to `C[C@]12CCC(=O)C=C1CC[C@@H]1[C@@H]2[C@@H](O)C[C@@]2(C)[C@H]1CC[C@]2(O)C(=O)CO`, the Potency was 14.8 µM (active).

As for `N#Cc1ccc(C(c2ccc(C#N)cc2)n2cncn2)cc1`, the Potency is 10.5 µM (active).

With `NC(=O)C1CCCc2c1[nH]c1ccc(Cl)cc21` (stereo not given), the Potency is 33.2 µM (active).

Turning to `Cc1cc(Nc2nc(N[C@@H](C)c3ncc(F)cn3)ncc2Cl)n[nH]1`, the Potency was 0.662 µM (active).

`CCc1cc(Nc2nccc(-c3c(-c4ccc(OC)c(C(=O)Nc5c(F)cccc5F)c4)nc4ccccn34)n2)c(OC)cc1N1CCC(N2CCN(S(C)(=O)=O)CC2)CC1`: the Potency was 1.66 µM (active).

As to `O=S(=O)(N=Cc1c(O)ccc2ccccc12)c1cccs1`, the Potency was 20.9 µM (active).

For `CCN(c1ccccc1)c1cc(NC)[n+](C)c(C)n1`, the Potency is 18.7 µM (active).

Consider `O=c1[nH]c(-c2ccc(C(F)(F)F)cc2)nc2c1CSCC2`, for which the Potency is 26.4 µM (active).

Consider `Cc1csc(NC(=O)c2sc3nc4c(c(C(F)(F)F)c3c2N)CCC4)n1`, for which the Potency is 18.7 µM (active).

On to `O=C(Nc1nc2ccccc2n1CCN1CCOCC1)c1cccc([N+](=O)[O-])c1`, for which the Potency is 10.5 µM (active).

As for `Cc1cccc(-c2[nH]c(C(C)(C)C)nc2-c2ccc3nccnc3c2)n1`, the Potency is 16.6 µM (active).

`CCc1cncnc1N1CCN(Cc2nc3ccc(C(F)(F)F)cc3[nH]2)CC1`: the Potency is 1.18 µM (active).

For the origin of these results see PubChem BioAssay (NCATS).
